Experimental data reported in PubChem BioAssay (EPA / NIEHS).
Inconclusive results are not listed. Active and inactive are the calls of the source. Rule for the calls, unless noted: active = hit-call score of the fitted dose curve at least 0.9, where 1 is the maximum; inactive = score below 0.9.

Tests used:
[1] = CCTE_Harrill_HTTr_Viability_MCF7: CCTE's 6-hour Cell Viability Assessment for the High-Throughput Transcriptomics (HTTr) Platform, in MCF-7 cells cultured in DMEM + 10% fetal bovine serum, Harrill Lab (AID 2284010)
Outline: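 MCF-7 cells in DMEM + 10% FBS, 384-well, exposed 6 h to an eight-point dilution series. Membrane integrity scored by high-content imaging of propidium iodide exclusion; bidirectional fit versus DMSO.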

[2] = CCTE_Harrill_HTTr_Apoptosis_MCF7: CCTE's 6-hour Apoptosis Assessment for the High-Throughput Transcriptomics (HTTr) Platform, in MCF-7 cells cultured in DMEM + 10% fetal bovine serum, Harrill Lab (AID 2284011)
Outline: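 Read-out: CellEvent Caspase 3/7 Green signal by high content imaging, gain-of-signal indicating apoptosis. MCF-7 cells, DMEM + 10% FBS, eight-point dilution series, 6 h exposure. Curves fitted bidirectionally relative to DMSO negative control.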

[3] = CCTE_Harrill_HTTr_CellCount_MCF7: CCTE's Cell Proliferation Assessment for the High-Throughput Transcriptomics (HTTr) Platform, Harrill Lab (AID 2284012; active = hit-call score of the fitted dose curve at least 0.9, where 1 is the maximum;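 note: cells exposed to compound for six hours; intended direction is loss of nuclei count meaning fewer cells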)
Outline: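 MCF7 cells exposed 6 hours to an eight-point dilution series; Hoechst-stained nuclei counted by high-content imaging. Bidirectional curve fitting against DMSO baseline.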

In the case of `CC(C)c1ccc(C(=O)N=C(N)N)cc1S(C)(=O)=O`, the outcome [1] is reported as “inactive” and the outcome [2] is reported as “inactive”.
With `COC(=O)c1ccc(O)cc1` the outcome [1] was “inactive” and the outcome [2] was “inactive”.
For `CCCCN(CCCC)CCCC`, the outcome [1] was “inactive” and the outcome [2] was “inactive”.
For `Cc1cccc([N+](=O)[O-])c1C`, the outcome [1] was “inactive” and the outcome [2] was “inactive”.
For `O=c1[nH]cc(F)c(=O)[nH]1`, the outcome [1] was “inactive” and the outcome [2] was “inactive”.
In the case of `O=[N+]([O-])C(CO)(CO)CO`, the outcome [1] is reported as “inactive” and the outcome [2] is reported as “inactive”.
In the case of `CC(=O)OC/C=C(\C)CCC=C(C)C`, the outcome [1] is reported as “inactive” and the outcome [2] is reported as “inactive”.
In the case of `Cc1nc(C)nc(N2C[C@@H](C)N(c3ccnc([C@@H](C)O)n3)[C@@H](C)C2)n1`, the outcome [1] is reported as “inactive” and the outcome [2] is reported as “inactive”.
For `NCCO`, the outcome [1] was “inactive” and the outcome [2] was “inactive”.
In the case of `COc1cc(/C=C/C(=O)CC(=O)/C=C/c2ccc(O)c(OC)c2)ccc1O`, the outcome [1] is reported as “inactive” and the outcome [2] is reported as “inactive”.
In the case of `COc1cc(S(=O)(=O)O)c(C)cc1N=Nc1c(O)ccc2cc(S(=O)(=O)O)ccc12`, the outcome [1] is reported as “inactive” and the outcome [2] is reported as “inactive”.
In the case of `O=c1c(O)c(-c2ccc(O)c(O)c2)oc2cc(O)cc(O)c12`, the outcome [1] is reported as “inactive” and the outcome [2] is reported as “inactive”.
For `CCCCCCCCCCC`, the outcome [1] was “inactive” and the outcome [2] was “inactive”.
For `Cc1cccc(Nc2cc(Cl)nc(SCC(=O)O)n2)c1C`, the outcome [1] was “inactive” and the outcome [2] was “inactive”.
In the case of `CCCCOC(=O)CCCCCCCCC(=O)OCCCC`, the outcome [1] is reported as “inactive” and the outcome [2] is reported as “inactive”.
In the case of `OC[C@@H](O)[C@@H](O)[C@H](O)[C@H](O)CO`, the outcome [1] is reported as “inactive” and the outcome [2] is reported as “inactive”.
With `CCCCCCCCCCCC(=O)OC` the outcome [1] was “inactive” and the outcome [2] was “inactive”.
With `CCCCCCCCCCCCCCCC` the outcome [1] was “inactive” and the outcome [2] was “inactive”.
In the case of `CCCCCCCCCCCCCO`, the outcome [1] is reported as “inactive” and the outcome [2] is reported as “inactive”.
With `Cc1cc(NC(=O)C(=O)O)cc(C)c1Oc1ccc(O)c2c1CCC2` the outcome [1] was “inactive” and the outcome [2] was “inactive”.
With `COc1cccc2c1C(=O)c1c(O)c3c(c(O)c1C2=O)C[C@@](O)(C(=O)CO)C[C@@H]3O[C@H]1C[C@H](N)[C@H](O)[C@H](C)O1` the AC50 [1] was 37.5 µM (active) and the AC50 [2] was 90.8 µM (active).
In the case of `Cc1ccc(C)c(C)c1`, the outcome [1] is reported as “inactive” and the outcome [2] is reported as “inactive”.
With `CC(=O)OCCOCCOCCOC(C)=O` the outcome [1] was “inactive” and the outcome [2] was “inactive”.
For `COc1cc(-c2nc(NC(=O)c3cc4cc(C)cc(C)c4n3CC(=O)O)sc2CCC2CCCCC2)c(OC)cc1Cl`, the outcome [1] was “inactive” and the outcome [2] was “inactive”.
For `COc1ccc(C)cc1N`, the outcome [1] was “inactive” and the outcome [2] was “inactive”.
In the case of `CNC(=O)[C@H]1O[C@@H](n2cnc3c(NCc4cc(Cl)ccc4OCc4cc(C)no4)ncnc32)[C@H](O)[C@@H]1N`, the outcome [1] is reported as “inactive” and the outcome [2] is reported as “inactive”.
In the case of `CCNc1cccc(C)c1`, the outcome [1] is reported as “inactive” and the outcome [2] is reported as “inactive”.
In the case of `CCOC(=O)CCC(=O)OCC`, the outcome [1] is reported as “inactive” and the outcome [2] is reported as “inactive”.
With `CC1=C(/C=C/C(C)=C/C=C/C(C)=C/CO)C(C)(C)CCC1` the outcome [1] was “inactive” and the outcome [2] was “inactive”.
For `CCCCc1ccc2c(n1)[C@@H](c1ccc(OC)cc1C[C@H](C)C(=O)O)[C@H](C(=O)O)[C@H]2c1ccc2c(c1)OCO2`, the outcome [1] was “inactive” and the outcome [2] was “inactive”.
For `O=C(OCCCCCOC(=O)c1ccccc1)c1ccccc1`, the outcome [1] was “inactive”, the outcome [2] was “inactive” and the outcome [3] was “inactive”.
With `Cc1c(C(=O)O)c(O)cc2c1C(=O)c1c(O)c([C@@H]3O[C@H](CO)[C@@H](O)[C@H](O)[C@H]3O)c(O)c(O)c1C2=O` the outcome [1] was “inactive”, the outcome [2] was “inactive” and the outcome [3] was “inactive”.
For `Cc1cccc(C)c1O`, the outcome [1] was “inactive” and the outcome [2] was “inactive”.
For `CC1(C)NC(=O)NC1=O`, the outcome [1] was “inactive”, the outcome [2] was “inactive” and the outcome [3] was “inactive”.
For `Nc1ccc(S(=O)(=O)c2ccc(N)cc2)cc1`, the outcome [1] was “inactive” and the outcome [2] was “inactive”.
In the case of `O=C(N[C@@H](Cc1ccccc1)[C@@H](O)C(=O)N1C[C@@H](O)[C@@H](O)C1)c1cc2cc(Cl)ccc2[nH]1`, the outcome [1] is reported as “inactive” and the outcome [2] is reported as “inactive”.
In the case of `Cc1cc(=O)[nH]c(=S)[nH]1`, the outcome [1] is reported as “inactive”, the outcome [2] is reported as “inactive” and the outcome [3] is reported as “inactive”.
In the case of `COCCOCCOC`, the outcome [1] is reported as “inactive” and the outcome [2] is reported as “inactive”.
In the case of `CCOc1ccc2c(c1)C(C)=CC(C)(C)N2`, the outcome [1] is reported as “inactive” and the outcome [2] is reported as “inactive”.
With `COc1cc(C=O)ccc1O` the outcome [1] was “inactive” and the outcome [2] was “inactive”.
For `CCc1c(C(=O)NN2CCCCC2)nn(-c2ccc(Cl)cc2Cl)c1-c1ccc(Br)cc1`, the outcome [1] was “inactive”, the outcome [2] was “inactive” and the outcome [3] was “inactive”.
With `Cc1oc(-c2ccccc2)nc1CCOc1cccc2c1ccn2CCC(=O)O` the outcome [1] was “inactive” and the outcome [2] was “inactive”.
For `CCCCC(CC)COC(=O)CC(C(=O)OCC(CC)CCCC)S(=O)(=O)O` (configuration not stated), the outcome [1] was “inactive” and the outcome [2] was “inactive”.
With `CCCCCCOCCO` the outcome [1] was “inactive” and the outcome [2] was “inactive”.
With `C[C@]12C=CC(=O)C=C1CC[C@@H]1[C@@H]2C(=O)C[C@@]2(C)[C@H]1CC[C@]2(O)C(=O)CO` the outcome [1] was “inactive” and the outcome [2] was “inactive”.
For `COCCOC[C@H](CC1(C(=O)NC2CCC(C(=O)O)CC2)CCCC1)C(=O)Oc1ccc2c(c1)CCC2` (some centres not stated), the outcome [1] was “inactive” and the outcome [2] was “inactive”.
For `CCCCCC(=O)O`, the outcome [1] was “inactive” and the outcome [2] was “inactive”.
With `Oc1ccc2ccccc2c1N=Nc1ccccc1` the outcome [1] was “inactive”, the outcome [2] was “inactive” and the outcome [3] was “inactive”.
